These results are taken from PubChem BioAssay (NCATS).

Structures are written as SMILES. Inconclusive results are not listed. Unmarked numbers belong to inactive results. Active and inactive are the calls of the source. Calls follow the shape of the dose curve; as a rule, active = well fitted curve in the direction sought with a large enough effect; inconclusive = small, poorly fitted or top-dose-only effect, or another doubt; inactive = no such curve, though single readings can be large; an effect the other way counts as inactive or inconclusive.

For test [1], the target named is Tyrosyl-DNA phosphodiesterase 1 (Homo sapiens) (UniProt Q9NUW8). The test can be described thus: Confirmation Assay for Inhibitors of Tyrosyl-DNA Phosphodiesterase (TDP1) (AID 489007). Also: potency is read from the fitted curve at half-maximal effect; nearly all actives have a fitted effect of over 40% in size. Particulars: recombinant human TDP1 enzymatic activity, dose-response. The essentials:
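Loss of AlphaScreen signal reports Tdp1 cleavage of a dual-labelled DNA substrate. Conditions: 1 nM E. coli-derived enzyme, 15 nM substrate, 15 min compound preincubation, 5 min reaction, 10 min bead incubation, all at room temperature.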

The target in test [2] is ATP-dependent 6-phosphofructokinase (Trypanosoma brucei brucei) (UniProt O15648). The test can be described thus: qHTS Assay to Find Inhibitors of T. brucei phosphofructokinase: hit validation (AID 492961).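 Also: luminescence reports ADP formed as PFK phosphorylates fructose-6-phosphate with ATP; % is scaled to controls: 0 for no effect and ±100 for the full control effect.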 The settings on record: T. brucei PFK, ADP-Glo luminescence; series mostly up to 51.4 µM. A digest of the protocol: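 Measures ADP output of PFK (1.25 nM) at 0.1 mM ATP, 0.5 mM F6P, pH 8.0 TEA buffer with 5 mM MgCl2. No-enzyme wells define full inhibition; uninhibited enzyme wells define zero.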
Sequence of ATP-dependent 6-phosphofructokinase (Trypanosoma brucei brucei) (O15648 whole entry, looked up): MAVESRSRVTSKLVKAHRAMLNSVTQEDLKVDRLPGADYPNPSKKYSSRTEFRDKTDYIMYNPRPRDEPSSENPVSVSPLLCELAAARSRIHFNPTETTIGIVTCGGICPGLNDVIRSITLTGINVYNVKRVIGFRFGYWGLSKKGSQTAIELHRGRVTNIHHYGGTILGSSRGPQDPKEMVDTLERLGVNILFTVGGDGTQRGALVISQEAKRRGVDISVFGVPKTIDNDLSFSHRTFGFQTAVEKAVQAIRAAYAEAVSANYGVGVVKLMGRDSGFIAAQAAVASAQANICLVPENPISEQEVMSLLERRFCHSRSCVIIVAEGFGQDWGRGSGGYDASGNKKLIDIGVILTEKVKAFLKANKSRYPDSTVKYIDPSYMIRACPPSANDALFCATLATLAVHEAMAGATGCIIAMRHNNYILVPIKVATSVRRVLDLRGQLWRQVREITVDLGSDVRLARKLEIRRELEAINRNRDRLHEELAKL
(In qHTS, concentration-response curves come from the screen itself.)

The nature of test [3]: qHTS profiling for inhibitors of Plasmodium falciparum proliferation (AID 504749).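 Also: 0% = DMSO vehicle and full inhibition = artemisinin control; nearly all actives have a fitted effect of over 60% in size.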 The settings on record: P. falciparum in erythrocytes, SYBR Green DNA, 72 h, at 28.7 µM (top of the series). A digest of the protocol: (§1)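 In a 72 h erythrocytic culture (37 C, humidified, 5% CO2) at 2.5% hematocrit and 0.3% starting parasitemia, compounds were tested; SYBR Green I in detergent lysis buffer stained parasite DNA overnight.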

The next test deals with 3D7. The description is as above. Particulars: P. falciparum in erythrocytes, SYBR Green DNA, 72 h; series mostly up to 28.7 µM. The essentials:
as §1

For the next test, the system named is 7G8. Described as above. Particulars: P. falciparum in erythrocytes, SYBR Green DNA, 72 h; series mostly up to 28.7 µM. A digest of the protocol: as §1
The next test has as its system AS120. Described as above. Particulars: P. falciparum in erythrocytes, SYBR Green DNA, 72 h; series mostly up to 28.7 µM. A digest of the protocol: as §1
Another test relates to ATS189. The description is as above. The settings on record: P. falciparum in erythrocytes, SYBR Green DNA, 72 h; series mostly up to 28.7 µM. A digest of the protocol:
as §1

For a further test, the system named is CP185. Described as above. Particulars: P. falciparum in erythrocytes, SYBR Green DNA, 72 h; series mostly up to 28.7 µM. A digest of the protocol:
as §1

Another test relates to CP191. The description is as above. Particulars: P. falciparum in erythrocytes, SYBR Green DNA, 72 h; series mostly up to 28.7 µM. A digest of the protocol: as §1
The test system of a further test is CP192. The description is as above. Particulars: P. falciparum in erythrocytes, SYBR Green DNA, 72 h; series mostly up to 28.7 µM. A digest of the protocol:
as §1

Another test deals with CP194. The test is described as above. Particulars: P. falciparum in erythrocytes, SYBR Green DNA, 72 h; series mostly up to 28.7 µM. The essentials: as §1
The next test deals with CP201. The description is as above. Particulars: P. falciparum in erythrocytes, SYBR Green DNA, 72 h; series mostly up to 28.7 µM. A digest of the protocol:
as §1

The test system of another test is CP203. The description is as above. Particulars: P. falciparum in erythrocytes, SYBR Green DNA, 72 h; series mostly up to 28.7 µM. The essentials: as §1
The test system of another test is CP247. The test is described as above. The settings on record: P. falciparum in erythrocytes, SYBR Green DNA, 72 h; series mostly up to 28.7 µM. The essentials:
as §1

Another test deals with CP286. The description is as above. Particulars: P. falciparum in erythrocytes, SYBR Green DNA, 72 h; series mostly up to 28.7 µM. A digest of the protocol:
as §1

The test system of another test is CP291. Described as above. Particulars: P. falciparum in erythrocytes, SYBR Green DNA, 72 h; series mostly up to 28.7 µM. A digest of the protocol:
as §1

The subject of a further test is CP305. The description is as above. Particulars: P. falciparum in erythrocytes, SYBR Green DNA, 72 h; series mostly up to 28.7 µM. A digest of the protocol: as §1
A further test has as its system HB3. Described as above. The settings on record: P. falciparum in erythrocytes, SYBR Green DNA, 72 h; series mostly up to 28.7 µM. The essentials:
as §1

Another test concerns P94_40. The test is described as above. The settings on record: P. falciparum in erythrocytes, SYBR Green DNA, 72 h; series mostly up to 28.7 µM. A digest of the protocol: as §1
The next test relates to PC49. The test is described as above. Particulars: P. falciparum in erythrocytes, SYBR Green DNA, 72 h; series mostly up to 28.7 µM. The essentials:
as §1

Sequence of Tyrosyl-DNA phosphodiesterase 1 (Homo sapiens) (Q9NUW8 whole entry, looked up): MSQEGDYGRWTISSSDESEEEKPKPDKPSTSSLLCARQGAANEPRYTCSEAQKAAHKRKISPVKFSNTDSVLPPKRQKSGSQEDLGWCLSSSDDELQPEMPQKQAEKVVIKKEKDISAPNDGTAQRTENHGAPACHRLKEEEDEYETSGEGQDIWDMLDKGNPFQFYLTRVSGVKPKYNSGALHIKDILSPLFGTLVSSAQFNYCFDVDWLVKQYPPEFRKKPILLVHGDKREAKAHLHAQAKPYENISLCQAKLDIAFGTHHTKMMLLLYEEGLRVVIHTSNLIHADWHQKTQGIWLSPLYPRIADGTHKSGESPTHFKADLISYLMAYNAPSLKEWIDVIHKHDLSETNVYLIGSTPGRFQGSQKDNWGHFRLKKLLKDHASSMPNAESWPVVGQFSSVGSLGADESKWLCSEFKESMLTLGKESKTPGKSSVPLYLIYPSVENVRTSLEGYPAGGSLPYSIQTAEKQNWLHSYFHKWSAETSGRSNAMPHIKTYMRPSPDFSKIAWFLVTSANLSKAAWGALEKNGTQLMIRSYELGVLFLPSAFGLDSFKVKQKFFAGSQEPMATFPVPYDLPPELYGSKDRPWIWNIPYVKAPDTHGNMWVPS

On to `O=C(O)C1CC=CCC1C(=O)Nc1ccccc1` (stereo not given), for which, in test [1], the Potency was 14.1 µM (active).
In the case of `CC1(C)OC(=O)C(=Cc2ccc(-c3ccc(Cl)c(C(=O)O)c3)o2)C(=O)O1`, in [1], the Potency was 14.1 µM (active).
As to `O=C(CSc1nnc(SCc2ccc(Cl)cc2)s1)N/N=C/c1c[nH]c2ccccc12`, the Potency in [1] is 5.01 µM (active).
`OCC1O[C@@H](O[C@@H]2C(CO)OC(O)C(O)C2O)C(O)C(O)C1O` (stereo not given in full): the Potency entry (in [2]; in the test with 3D7; with 7G8; with AS120; in the test with ATS189; in the test on CP185) was “inactive” in each case. The Potency result in the test on CP191, in the test with CP192, in the test on CP194, in the test on CP201, in the test on CP203 and in the test with CP247 was “inactive” each time. Also, the Potency result in the test with CP286, with CP291, in the test on CP305, in the test on HB3, in the test with P94_40 and in the test with PC49 was “inactive” throughout. Moreover, the activity, negative = inhibition in [3] (parasite line A) is 8.35%; in test [3] (parasite line B), 4.55%.
Regarding `Cc1nn(Cc2ccc(F)cc2)c(C)c1NC(=O)c1cc2ncc(Br)cn2n1`, in test [1], the Potency was 44.7 µM (active).
On to `CCN(CC)C(=O)COc1ccc2oc(-c3ccco3)cc(=O)c2c1`, for which, in [1], the Potency was 112 µM (active).
Regarding `Cc1ccc(Oc2cc(-n3nc(C)cc3C)ncn2)cc1`, in test [1], the Potency is 112 µM (active).
On the same count and under the same terms, with `Cc1c(-c2ccc(Cl)cc2)oc(=O)c2c(N)n(-c3ccccc3)nc12` the figure was 25.1 µM (active); with `O=C(CSc1nc(NS(=O)(=O)c2ccccc2)cc(=O)[nH]1)Nc1ccc(Cl)cc1`, 22.4 µM (active); with `CCN(CC)C(=O)CC(c1ccc(OC)cc1)c1c(OC)cc(OC)c2c(-c3ccccc3)cc(=O)oc12` (stereo not given), 2.24 µM (active).
For the compound `CO/N=C(/C(=O)NC1C(=O)N2C(C(=O)O)=C(COC(N)=O)CSC12)c1ccco1` (stereo not given), the Potency in [1] is 6.31 µM (active).
Consider `CC1=NN(c2ccc(Cl)c(C(=O)O)c2)C(=O)/C1=C\c1ccc(-c2ccc(C(=O)O)cc2)o1`, for which the Potency in [1] is 14.1 µM (active).
For `Cc1ccc(C)n1-c1ccc(C(=O)O)cc1`, the Potency in [1] is 0.794 µM (active).
As to `COc1ccc2cc3cc(C(=O)NCc4cccs4)oc3nc2c1`, the Potency in [1] is 25.1 µM (active).
As for `CC(=O)Nc1ccc2c(COC(=O)CC3Sc4ccccc4NC3=O)cc(=O)oc2c1` (stereo not given), in [1], the Potency was 15.8 µM (active).
As to `C=CCCN(Cc1ccccc1)S(=O)(=O)c1ccccc1Br`, in test [1], the Potency was 56.2 µM (active).
In the case of `CO/N=C(/C(=O)N[C@@H]1C(=O)N2C(C(=O)O)=C(CSc3nc(C)c(CC(=O)O)s3)CS[C@H]12)c1csc(N)n1`, the Potency entry (in [2]; in the test on 3D7; in the test on 7G8; with AS120; in the test with ATS189; in the test on CP185) was “inactive” each time. Moreover, the Potency result with CP191, in the test with CP192, in the test on CP194, in the test with CP201, in the test on CP203 and in the test on CP247 was “inactive” in each case. Also, the Potency entry with CP286, in the test on CP291, in the test with CP305, with HB3, with P94_40 and in the test on PC49 was “inactive” each time. Also, the activity, negative = inhibition in test [3] (parasite line A) was 5.91%; in test [3] (parasite line B), 4.95%.
Take `CO/N=C(/C(=O)N[C@@H]1C(=O)N2C(C(=O)O)=C(C[n+]3ccc(N)n3CCO)CS[C@H]12)c1csc(N)n1`: the Potency result (in test [2]; in the test on 3D7; in the test on 7G8; with AS120; in the test on ATS189; in the test on CP185) was “inactive” throughout. Further, the Potency entry in the test on CP191, in the test with CP192, with CP194, in the test with CP201, in the test on CP203 and in the test with CP247 was “inactive” each time. The Potency result with CP286, with CP291, with CP305, in the test with HB3, with P94_40 and in the test with PC49 was “inactive” throughout. For the same compound, the activity, negative = inhibition in [3] (parasite line A) was 0.303%; in test [3] (parasite line B) it was 9.51%.
